Laboratory results taken from PubChem BioAssay AID2284159 (EPA ToxCast).
Calls of active or inactive are those of the source. The calls were made as follows: active = hit-call score of the fitted dose curve at least 0.9, where 1 is the maximum; inactive = score below 0.9.

target: human Dopamine Receptor D2L, DRD2 (gene 1813) (UniProt P14416); experiment: ERF_FR_GPCR_hDRD2: Eurofins (ERF) G Protein-Coupled Receptor (GPCR) Radioligand Binding LeadHunter Assay for human Dopamine Receptor D2L Antagonism
Sequence (P14416 whole entry, looked up): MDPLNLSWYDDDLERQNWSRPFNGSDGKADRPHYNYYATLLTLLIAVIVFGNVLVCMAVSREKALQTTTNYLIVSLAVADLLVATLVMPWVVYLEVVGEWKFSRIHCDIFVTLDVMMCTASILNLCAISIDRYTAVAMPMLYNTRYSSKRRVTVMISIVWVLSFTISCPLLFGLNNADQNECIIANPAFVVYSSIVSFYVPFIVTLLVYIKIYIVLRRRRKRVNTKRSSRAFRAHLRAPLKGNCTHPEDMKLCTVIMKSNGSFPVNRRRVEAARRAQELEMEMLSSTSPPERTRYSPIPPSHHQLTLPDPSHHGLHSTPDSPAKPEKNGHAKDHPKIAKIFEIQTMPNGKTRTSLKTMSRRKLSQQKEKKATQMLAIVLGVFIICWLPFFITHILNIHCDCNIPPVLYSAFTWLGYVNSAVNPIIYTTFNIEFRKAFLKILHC
Protocol: ERF_FR_GPCR_hDRD2 is a biochemical, single-readout assay that uses extracted gene-proteins in a cell-free assay. Measurements were taken 1 hour after chemical dosing in a 96-well plate. See D2L Human Dopamine GPCR Binding (Antagonist Radioligand) Assay, Cerep.ERF_FR_GPCR_hDRD2 is an assay component calculated from the ERF_FR_GPCR_hDRD2 assay. It is designed to measure radioligand binding using a type of binding reporter as detected by scintillation counting with radiometry technology.Data from the assay component ERF_FR_GPCR_hDRD2 was analyzed at the assay endpoint, ERF_FR_GPCR_hDRD2, in the positive analysis fitting direction relative to DMSO as the negative control and baseline of activity. Using a type of binding reporter, loss-of-signal activity can be used to understand changes in binding as they relate to gene DRD2. To generalize the intended target to other relatable targets, this assay endpoint is annotated to the gpcr intended target family, where the subfamily is dopamine.
Human cells are incubated for 60 minutes at room temprature with [3H]methyl-spiperone ligand (0.3 nM) and Butaclamol as control inhibitor.Test Sample Requirements: Minimum for 1) Screen: 60 ul of 10 mM stock -OR- 1 mg (pre-weighed) for 10 uM final testing. 2) Dose Response: 90 ul of 10 mM stock -OR- 1 mg (pre-weighed) for a top concentration at 10 uM.

Structure (SMILES)	AC50
O=C(/C=C/c1ccc(O)cc1)CC(=O)/C=C/c1ccc(O)cc1	1550 nM (active)
